Records with an inconclusive call do not appear. Unmarked numbers belong to inactive results. Active and inactive are the calls of the source. Calls come from the whole dose curve; as a rule, active = well fitted inhibition curve with a large enough effect in the signal ratio in the repeat runs (not every such curve was filed as active); inconclusive = weak or mixed curves; inactive = flat fitted curve, though single readings scatter; the % refers to the signal ratio.
% is set by controls: 0 for no effect and ±100 for the full control effect; potency is the fitted concentration of half-maximal effect.

Progesterone receptor (Homo sapiens), sequence (P06401 whole entry, looked up): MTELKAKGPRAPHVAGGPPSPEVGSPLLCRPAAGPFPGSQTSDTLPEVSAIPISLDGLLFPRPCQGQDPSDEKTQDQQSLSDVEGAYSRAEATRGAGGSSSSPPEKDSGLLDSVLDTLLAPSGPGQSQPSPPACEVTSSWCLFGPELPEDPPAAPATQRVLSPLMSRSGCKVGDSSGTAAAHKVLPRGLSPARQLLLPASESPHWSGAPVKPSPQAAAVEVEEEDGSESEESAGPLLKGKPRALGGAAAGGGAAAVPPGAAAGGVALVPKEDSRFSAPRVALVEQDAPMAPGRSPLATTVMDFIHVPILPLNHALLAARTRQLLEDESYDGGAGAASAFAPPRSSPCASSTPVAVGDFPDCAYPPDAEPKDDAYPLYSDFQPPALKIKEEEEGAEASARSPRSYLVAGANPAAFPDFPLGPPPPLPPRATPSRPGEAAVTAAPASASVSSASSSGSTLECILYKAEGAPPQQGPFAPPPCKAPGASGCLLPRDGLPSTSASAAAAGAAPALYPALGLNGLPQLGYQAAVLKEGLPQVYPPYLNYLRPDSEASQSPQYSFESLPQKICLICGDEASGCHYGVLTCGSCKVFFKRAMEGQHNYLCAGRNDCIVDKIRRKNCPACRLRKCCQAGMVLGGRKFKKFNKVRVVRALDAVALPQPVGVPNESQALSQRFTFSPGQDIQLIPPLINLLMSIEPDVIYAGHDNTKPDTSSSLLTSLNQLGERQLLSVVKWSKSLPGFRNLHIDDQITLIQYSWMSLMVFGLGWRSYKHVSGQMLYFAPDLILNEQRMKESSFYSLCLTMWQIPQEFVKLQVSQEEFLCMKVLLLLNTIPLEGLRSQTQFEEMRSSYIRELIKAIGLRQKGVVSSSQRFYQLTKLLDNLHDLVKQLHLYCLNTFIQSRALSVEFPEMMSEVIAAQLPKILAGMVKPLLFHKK

This assay has as its target Progesterone receptor (Homo sapiens) (UniProt P06401). The experiment in a line: qHTS assay to identify small molecule antagonists of the progesterone receptor (PR) signaling pathway (AID 1346795). Conditions: PR-UAS-bla HEK293T, beta-lactamase FRET ratio, 16 h; series mostly up to 92.4 µM; activity change, negative = inhibition: at the top concentration. From the text: National Center for Advancing Translational Sciences [NCATS]
NIH Chemical Genomics Center [NCGC]
U.S. Environmental Protection Agency [EPA]
National Institutes of Environmental Health Sciences [NIEHS]
National Toxicology Program [NTP]
U.S. Food and Drug Administration [FDA]
Progesterone receptor (PR), a nuclear hormone receptor, plays an important role in development, metabolic homeostasis and reproduction. […] Endocrine disrupting chemicals (EDCs) and their interactions with steroid hormone receptors like PR causes disruption of normal endocrine function. To identify the compounds that inhibit PR signaling, a PR-UAS-bla GripTite cell line i.e. PR-UAS-bla HEK293T (Invitrogen, Carlsbad, CA, USA) containing a beta-lactamase reporter gene under the control of an Upstream Activator Sequence (UAS) was used to screen Tox21 10K compound library.
Tox21 Assay Protocol Summary:
PR-UAS-bla HEK293T cells were dispensed at 3,000 cells/4 uL of assay medium containing 2% charcoal stripped FBS per well into black wall/clear-bottom 1536-well plates using a Multidrop Combi (ThermoFisher Scientific, Waltham, MA) dispenser. After the assay plates were incubated at a 37C and 5% CO2 for 6 hr, 23 nL of compounds dissolved in DMSO, positive controls or DMSO only was transferred to the assay plate by a Pintool station (Kalypsys, San Diego, CA), followed by addition of 1 uL (1nM as final concentration) of Promegestone (R5020) in assay medium using a BioRAPTR FRD (Flying Reagent Dispenser, Aurora Discovery, San Diego, CA). The plates were incubated at 37C and 5% CO2 for 16 hr. Then 1 uL of LiveBLAzer B/G FRET substrate was added using a FRD. After the plates were incubated at room temperature for 2 hours, fluorescence intensity was measured by an Envision plate reader (PerkinElmer, Shelton, CT).
Regarding `CC(C)=CC(C)(C)C`, the “activity change, negative = inhibition” value is 0.535%.
`C=C[C@@H](C)CCC=C(C)C`: the “activity change, negative = inhibition” value was 10%.
As to `Cc1nc2n(c(=O)c1CCN1CCC(C(=O)c3ccc(F)cc3)CC1)CCS2`, the “activity change, negative = inhibition” value was 8.06% [at 42.5 µM].
Take `CN[C@@H]1[C@H](O)[C@H](NC)[C@H]2O[C@@]3(O)C(=O)C[C@@H](C)O[C@H]3O[C@@H]2[C@H]1O`: the “activity change, negative = inhibition” value is -3.66% [at 42.5 µM].
As to `SCCSCCS`, the “activity change, negative = inhibition” value is 9.4%.
For the molecule `CC(C)COC(=O)COc1ccc(Cl)cc1Cl`, the “activity change, negative = inhibition” value was 8.04%.
Still for that read-out and setting: under `CCCCCCCCCCC` stands 10.3%; under `C[CH2][Ge]([Cl])([CH2]C)[CH2]C`, 0.16%; under `CC1CCC(C(C)(C)S)C(=O)C1` (stereo not given), 0.334%.
On to `CCOC(=O)C(C)(C)C`, for which the “activity change, negative = inhibition” value is 3.76%.
On the same count and under the same terms, under `C=C(C)C(=O)OCCCCCCOC(=O)C(=C)C` stands 11.5%.
As for `CCN(Cc1cccc(S(=O)(=O)O)c1)c1ccccc1`, the “activity change, negative = inhibition” value is 12.6%.
For `C=CCOCC(CO)(COCC=C)COCC=C`, the “activity change, negative = inhibition” value was -0.618% [at 42.5 µM].
For the molecule `Nc1nc(=O)n([C@@H]2O[C@H](CO)[C@@H](O)[C@@H]2F)cc1I`, the “activity change, negative = inhibition” value was 4.57% [at 42.5 µM].
With `CCCCCN(CCCOC)C(=O)C(CCC(=O)O)NC(=O)c1ccc(Cl)c(Cl)c1` (stereo not given), the “activity change, negative = inhibition” value was -7.88% [at 42.5 µM].
On the same count and under the same terms, under `O=C(O)c1c(Cl)ccc(Cl)c1Cl` stands 14.8%.
Regarding `CCCCCC(=O)OCC`, the “activity change, negative = inhibition” value was 5.56%.
`C=C(C)C(=O)OC1CC(C)CC(C)(C)C1` (stereo not given): the “activity change, negative = inhibition” value was 17.2%.
Consider `C[C@H](CCC(=O)O)[C@H]1CC[C@H]2[C@@H]3[C@H](O)C[C@@H]4C[C@H](O)CC[C@]4(C)[C@H]3C[C@H](O)[C@]12C`, for which the “activity change, negative = inhibition” value is 6.3% [at 42.5 µM].
Take `c1ccccc1`: the “activity change, negative = inhibition” value was 5.51%.
Consider `CCCCCCCCCCCCOC(C)=O`, for which the “activity change, negative = inhibition” value is 3.26%.
Turning to `C=C[Si](C)(C)O[Si](C)(C)C=C`, the “activity change, negative = inhibition” value is 6.53%.
Still for that read-out and setting: with `Cc1ccc(S(=O)(=O)NC(=O)NC2CCCCCCC2)cc1` the figure was 4.75% [at 42.5 µM].
The same measure, in the same setting: with `CCC1COC(=O)O1` (stereo not given) the figure was 2.38%.
As to `O=C1OC(=O)c2cc(Oc3ccc4c(c3)C(=O)OC4=O)ccc21`, the “activity change, negative = inhibition” value is -0.213%.
Consider `CCCO`, for which the “activity change, negative = inhibition” value is 12.5%.
On the same count and under the same terms, under `C1CCN2C[C@@H]3C[C@@H](CN4CCCC[C@@H]34)[C@H]2C1` stands 7.96% [at 42.5 µM]; under `Cc1cc(C)cc([N+](=O)[O-])c1`, 6.99%; under `NS(=O)(=O)c1cc2c(cc1Cl)NC(CC1CCCC1)NS2(=O)=O` (stereo not given), 8.51% [at 42.5 µM].
Take `C/C=C(\C)C(=O)OCC/C=C\CC`: the “activity change, negative = inhibition” value is 7.25%.
As for `CC(C)COC(=O)/C=C/c1ccccc1`, the “activity change, negative = inhibition” value was -1.84%.
For the molecule `O=C(/C=C/c1ccccc1)NCCO`, the “activity change, negative = inhibition” value is -3.7% [at 42.5 µM].
Take `CCCCCCCC/C=C\CCCCCCCC(=O)OC[C@@H](O)[C@H]1OC[C@H](O)[C@H]1O`: the “activity change, negative = inhibition” value was 3.24%.
With `CO[Si](CCCCl)(OC)OC`, the “activity change, negative = inhibition” value was 1.02%.
For `CCCCCCCCCCCCC`, the “activity change, negative = inhibition” value was 2.99%.
Regarding `Oc1ccccc1Cc1ccccc1O`, the Potency was 27.3 µM (active).
Consider `C[N+](C)(C)CC(O)CCl` (stereo not given), for which the “activity change, negative = inhibition” value was 5.43%.
As to `CCN(CC)C(=O)C1CN2CCc3cc(OC)c(OC)cc3C2CC1OC(C)=O` (stereo not given), the “activity change, negative = inhibition” value was 6.83% [at 42.5 µM].
In the case of `CC(=O)OC[C@H]1O[C@@H](OC(C)=O)[C@H](OC(C)=O)[C@@H]1OC(C)=O`, the “activity change, negative = inhibition” value was 0.122% [at 42.5 µM].
Take `O=C(O)C(=O)Nc1cccc(-c2nn[nH]n2)c1`: the “activity change, negative = inhibition” value was 7.76% [at 42.5 µM].

For the origin of these results see PubChem BioAssay (Tox21).
